SMILES strings stand for the structures. “And” between values parts separate entries of the source, which are not always exact repeats. Equal values may be shown once. The campaign covered roughly 16,000 compounds. About 5,800 (36%) were called active. Not shown: some 23% with an inconclusive outcome. Calls follow the shape of the dose curve; as a rule, active = well fitted curve in the direction sought with a large enough effect; inconclusive = small, poorly fitted or top-dose-only effect, or effect the other way; inactive = no such curve, though single readings can be large or run the other way. Some of the results follow.
% is scaled to controls: 0 for no effect and ±100 for the full control effect.

The target in this test is Cytochrome P450 2C19 (Homo sapiens) (UniProt P33261). Description: Cytochrome panel assay with activity outcomes. The settings on record: recombinant CYP, pro-luciferin dealkylation, luminescence, p450-cyp2c19; series mostly up to 57.1 µM; activity, negative = inhibition: at the top concentration.
Sequence of Cytochrome P450 2C19 (Homo sapiens) (P33261 whole entry, looked up): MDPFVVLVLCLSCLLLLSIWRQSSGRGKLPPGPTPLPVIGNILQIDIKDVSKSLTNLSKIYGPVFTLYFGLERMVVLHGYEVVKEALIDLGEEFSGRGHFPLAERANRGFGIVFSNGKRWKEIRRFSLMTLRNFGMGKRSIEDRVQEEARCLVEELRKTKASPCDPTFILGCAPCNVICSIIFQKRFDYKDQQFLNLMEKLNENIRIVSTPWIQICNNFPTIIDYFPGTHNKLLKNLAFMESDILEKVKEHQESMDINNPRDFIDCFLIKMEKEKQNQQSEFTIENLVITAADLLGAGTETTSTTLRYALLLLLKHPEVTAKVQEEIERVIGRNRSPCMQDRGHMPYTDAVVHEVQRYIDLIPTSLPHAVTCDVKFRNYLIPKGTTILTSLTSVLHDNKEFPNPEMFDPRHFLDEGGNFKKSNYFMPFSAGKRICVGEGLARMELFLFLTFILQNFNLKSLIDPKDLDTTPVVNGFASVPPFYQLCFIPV
As to `CC(=O)C1C(c2ccccc2OC(F)F)NC(=O)NC1(O)C(F)(F)F` (stereo not drawn), the “activity, negative = inhibition” value was -20.9% (inactive).

For `c1ccc(-c2nc(NCCCn3ccnc3)c3oc4ccccc4c3n2)cc1`, the AC50 was 0.158 µM (active).

With `C/C(CCN1CCCc2nc(C)c(C)cc21)=N\O[C@@H](C)c1cn([C@H](CO)Cc2ccccc2)nn1`, the activity, negative = inhibition was -18.6% [at 11.4 µM] (inactive) and 31.1% [at 11.4 µM] (inactive).

Turning to `c1cncc(-c2ccc3ncnc(NCCN4CCOCC4)c3c2)c1`, the “activity, negative = inhibition” value was 13.4% (inactive).

As for `CSc1nnc2c(n1)OC(C)N(C(=O)c1ccccc1)c1ccccc1-2` (stereo not drawn), the “activity, negative = inhibition” value was -22.2% (inactive).

Take `Cc1c(-n2cc(C(=O)c3cc(Cl)ccc3O)cc(C#N)c2=O)c(=O)n(-c2ccccc2)n1C`: the “activity, negative = inhibition” value is -27.3% (inactive).

For `Cc1ccc2c(c1)N[C@H](c1ccc(C(=O)O)cc1)c1cccn1-2`, the activity, negative = inhibition is -26.9% [at 11.4 µM] (inactive).

Regarding `COc1cc(-c2nc3ccccn3c2/N=C/c2ccccc2)ccc1O`, the AC50 was 10 µM (active).

In the case of `Cc1nn(CC(O)COc2ccc3c(c2)CCC3)c(C)c1Br` (stereo not drawn), the AC50 is 2 µM (active).

`COc1ccc(Oc2ncc3nc(-c4cccs4)c(=O)n(-c4ccccc4)c3n2)cc1`: the “activity, negative = inhibition” value is -13.1% (inactive).

Consider `COc1ccc(/C=N/n2c(C)nnc2C)c(OC)c1`, for which the “activity, negative = inhibition” value is -23.3% (inactive).

Turning to `CCOC(=O)C1CCCN(C/C=C/c2ccccc2[N+](=O)[O-])C1` (stereo not drawn), the half-maximal activity concentration (AC50) was 3.98 µM (active).

Take `CCOC(=O)C(=CNCC(=O)O)C(=O)OCC`: the “activity, negative = inhibition” value is -8.91% (inactive).

As to `CCN=C(N)CSS(=O)(=O)O`, the activity, negative = inhibition was -0.003% [at 11.4 µM] (inactive).

In the case of `COC(=O)[C@@]1(Cc2ccccc2)[C@H]2c3cc(C(=O)N4CCCC4)n(Cc4c(CO)[nH]cc(C)c4=O)c3C[C@H]2CN1C(=O)c1ccccc1`, the AC50 was 10 µM (active).

`CC1=C(C(N)=O)C(c2ccccn2)n2nc(SCc3ccccc3Cl)nc2N1` (stereo not drawn): the “activity, negative = inhibition” value was -88% (inactive).

For the molecule `CN(C)C(=O)c1ccc(-c2nc(Nc3ccccc3)c3ccccc3n2)cc1`, the AC50 is 15.8 µM (active).

As to `O=C(c1cc(C(F)(F)F)cc(C(F)(F)F)c1)N1CCC2(CC1)CN(c1ccccn1)C2`, the “activity, negative = inhibition” value is 1.83% (inactive).

Regarding `O=C(CCCn1c(=S)[nH]c2cc3c(cc2c1=O)OCO3)N1CCN(c2ccccc2)CC1`, the AC50 is 10 µM (active).

Regarding `CCCCN(Cc1ccccc1)C(=O)c1cnc2n(c1=O)CCS2`, the “activity, negative = inhibition” value is 8.84% (inactive).

With `O=C(O)[C@@H]1[C@@H](C(=O)NCc2cccnc2)[C@@H]2C=C[C@@H]1O2`, the activity, negative = inhibition was 6.83% [at 11.4 µM] (inactive).

With `Cc1[nH]nc(-c2ccc(OCc3cnn(-c4ccccc4)c3)cc2O)c1Oc1ccccc1F`, the AC50 was 1.78 µM (active).

Consider `C=CCOC(=O)C1=C(C)NC(SC)=C(C#N)C1c1cccs1` (stereo not drawn), for which the AC50 is 0.178 µM (active).

In the case of `CC12CCC(C(=O)Nc3cccc4ccccc34)(C1Br)C2(C)C` (stereo not drawn), the AC50 was 8.91 µM (active).

As for `c1cncc(CNc2ncncc2-c2cccnc2)c1`, the “activity, negative = inhibition” value is -44.3% (inactive).

With `CCOC(=O)NCc1ccc2c(c1)cc(C)n2C`, the AC50 is 15.8 µM (active).

On to `C=C1C(=O)C=C2CN(C(=O)c3ccccc3)[C@@](Cc3ccc(F)cc3)(C(=O)OC)[C@@H]12`, for which the AC50 is 5.01 µM (active).

For `C#CCN1C(C)=C(C(=O)OC)[C@@H](c2cccc([N+](=O)[O-])c2)C(C(=O)OCC)=C1C`, the AC50 was 5.01 µM (active).

For the molecule `c1cncc(CNc2ncncc2-c2ccc3c(c2)OCO3)c1`, the AC50 was 0.2 µM (active).

Regarding `O=C(NNC(=O)c1ccccc1)C(=O)N1CCCCC1`, the “activity, negative = inhibition” value is 14.9% (inactive).

As to `CC(=O)Nc1ccc(S(=O)(=O)N=S(C)C)cc1`, the activity, negative = inhibition is 14.7% [at 11.4 µM] (inactive).

For the molecule `Cc1c(C)n(C(=O)CN2CCC(C)CC2)c2ccccc12`, the AC50 is 3.55 µM (active).

Consider `C/C(=N/NS(=O)(=O)c1ccc(C)cc1)c1cccc(NC(=O)c2cccc(Cl)c2)c1`, for which the concentration at half-maximal activity (AC50) is 2 µM (active).

Consider `COc1ccc(N2CCN(Cc3nc4c(c(=O)n(C)c(=O)n4C)n3CC(C)=O)CC2)cc1`, for which the “activity, negative = inhibition” value is 8.13% (inactive).

`Cc1[nH]c2ccccc2c1-c1cc(-c2cc(-c3c(C)[nH]c4ccccc34)on2)no1`: the activity, negative = inhibition is 0.833% [at 11.4 µM] (inactive).

Take `CC(C)(C)NC[C@H](O)c1cc(O)cc(O)c1`: the AC50 entry was “inactive”.

Regarding `CCCNC(=O)OC[C@@H]1O[C@H](CCO/N=C(\C)CCN2CCCc3nc(C)c(C)cc32)C=C[C@@H]1Oc1ccc(OC)cc1`, the activity, negative = inhibition was -43.5% [at 11.4 µM] (inactive).

For the molecule `COc1cccc(Nc2ncc3nc(-c4ccc(Cl)cc4)c(=O)n(CCC#N)c3n2)c1`, the “activity, negative = inhibition” value was -11.3% (inactive).

Regarding `O=c1[nH]cc(CS(=O)(=O)Cc2c[nH]c(=O)[nH]c2=O)c(=O)[nH]1`, the activity, negative = inhibition is 41% [at 11.4 µM] (inactive).

Regarding `COC(=O)Cn1c(=N)n(CCN2CCCCC2)c2ccccc21`, the “activity, negative = inhibition” value is 40.1% (inactive).

Consider `Cn1c2c(c(=O)n(C)c1=O)CN(CCN1CCNCC1)CN2`, for which the “activity, negative = inhibition” value is 10.8% (inactive).

Consider `N#Cc1ccc(C(c2nnnn2C2CCCC2)N2CCC(Cc3ccccc3)CC2)cc1` (stereo not drawn), for which the AC50 is 3.55 µM (active).

Turning to `CCn1c(N2CCN(C(=O)Nc3ccc(F)cc3)CC2)nc2ccccc21`, the AC50 was 31.6 µM (active).

Turning to `COc1cc2c(CCNC(C)=O)c[nH]c2cc1O`, the “activity, negative = inhibition” value was -15.4% (inactive).

In the case of `Cc1ccccc1-c1cc(NCCN2CCOCC2)ncn1`, the “activity, negative = inhibition” value was -8.59% (inactive).

`CCOC(=O)CNS(=O)(=O)c1cc(-c2nn(C)c(=O)c3ccccc23)ccc1C`: the AC50 is 3.16 µM (active).

`COc1cc(C(=O)NC(=S)Nc2ccc3oc(=O)ccc3c2)cc(OC)c1OC`: the “activity, negative = inhibition” value is -15% (inactive).

On to `Cc1ccc(S(=O)(=O)N2CCN(Cc3ccccc3C(F)(F)F)CC2)cc1`, for which the AC50 is 2.24 µM (active).

Regarding `CN(C)Cc1cc(C(C)(C)C)ccc1-c1ccc(C(C)(C)C)cc1CN(C)C`, the activity, negative = inhibition was 39.4% [at 11.4 µM] (inactive).

As to `Cc1cc(C)nc(SCC(=O)Nc2ccccc2[N+](=O)[O-])n1`, the AC50 (usually the concentration giving half of the maximal activity seen) was 7.94 µM (active).

With `Cn1c(=O)n(C)c2cc(S(=O)(=O)O)ccc21`, the “activity, negative = inhibition” value was -14.7% (inactive).

Turning to `Cc1cccc(N2CCN(C(=O)CCCn3c(=S)[nH]c4cc5c(cc4c3=O)OCO5)CC2)c1C`, the AC50 is 2.82 µM (active).

Consider `CCCCSCc1nc2nc(Cl)c(Cl)nc2[nH]1`, for which the AC50 was 2 µM (active).

Turning to `CC1=C(C(=O)Nc2ccccc2F)C(c2ccsc2)C2=C(CC(c3ccccc3)CC2=O)N1` (stereo not drawn), the AC50 is 5.01 µM (active).

As to `COc1cccc(/C=N/NC(=O)c2cc(-c3cccn3C)n[nH]2)c1`, the AC50 was 15.8 µM (active).

As for `Nc1ncnc2nc(N3CCN(CCO)CC3)[nH]c12`, the activity, negative = inhibition was -15.5% [at 11.4 µM] (inactive).

Turning to `COCCNC(=O)c1ccc2c(c1)nc(C)n2-c1cc(OC)c(OC)c(OC)c1`, the “activity, negative = inhibition” value is 0.165% (inactive).

As to `FC(F)(F)c1cccc(NC(=S)Nc2cccc(Cl)c2)c1`, the AC50 was 1.78 µM (active).

The record behind these values is PubChem BioAssay AID1851 (National Center for Advancing Translational Sciences (NCATS), 2009).
